RGS4-Gao reg = modulators of RGS4 binding to Galphao, primary screen, biochemical, multiplexed bead flow cytometry; Guanine nucleotide-binding protein G(o) subunit alpha (Homo sapiens), P09471; actives lie on both sides; binding response (% of control), % at 10 µM; 0.33% of 220,000 active; in the data active = binding response below about 49% or above about 150%; inactive = in between;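 note: fluorescent Galphao activated with aluminum fluoride binding bead-coupled RGS4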
Target sequence (P09471 whole entry, looked up): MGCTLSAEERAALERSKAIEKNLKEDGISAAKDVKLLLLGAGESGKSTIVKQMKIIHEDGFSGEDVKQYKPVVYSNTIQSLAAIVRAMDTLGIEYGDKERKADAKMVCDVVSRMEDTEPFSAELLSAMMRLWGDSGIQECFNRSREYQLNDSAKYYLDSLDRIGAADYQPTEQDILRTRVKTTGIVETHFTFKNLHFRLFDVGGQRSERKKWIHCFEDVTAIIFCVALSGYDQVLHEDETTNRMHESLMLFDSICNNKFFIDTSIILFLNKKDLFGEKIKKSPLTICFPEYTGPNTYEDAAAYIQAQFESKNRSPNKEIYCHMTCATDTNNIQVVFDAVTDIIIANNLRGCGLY
RGS8-Gao = RGS8-Galphao binding modulators, primary screen, biochemical, multiplexed bead flow cytometry; actives lie on both sides; 0.34% of 220,000 active; Guanine nucleotide-binding protein G(o) subunit alpha (Homo sapiens), P09471; response (percent of control binding), % at 10 µM; in the data active = response below about 60% or above about 140%; inactive = in between;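 note: Galphao activated as the GDP aluminium fluoride complex binding bead-coupled RGS8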
RGS7-Gao = RGS7-Galphao binding modulators, primary screen, biochemical, multiplexed bead flow cytometry; Guanine nucleotide-binding protein G(o) subunit alpha (Homo sapiens), P09471; actives lie on both sides; binding response (% of control), % at 10 µM; 0.35% of 220,000 active; AID 1439, 2008; in the data active = binding response below about 49% or above about 150%; inconclusive = no clear call, values can overlap the other calls; inactive = in between;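 note: fluorescent Galphao held in activated GDP-AlF4 state binding bead-coupled RGS7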
RGS16-Gao HTS = modulators of RGS16 binding to Galphao, primary screen, biochemical, human proteins, multiplexed bead flow cytometry; bead-based flow cytometry RGS16-Galphao binding, fluorescence; actives lie on both sides; Regulator of G-protein signaling 16 (Homo sapiens) + Guanine nucleotide-binding protein …; binding response (% of control), % at 10 µM; AID 1441, 2008; 0.38% of 220,000 active;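 note: Galphao activated by GDP with aluminum fluoride before binding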
Target sequence (O15492 whole entry, looked up): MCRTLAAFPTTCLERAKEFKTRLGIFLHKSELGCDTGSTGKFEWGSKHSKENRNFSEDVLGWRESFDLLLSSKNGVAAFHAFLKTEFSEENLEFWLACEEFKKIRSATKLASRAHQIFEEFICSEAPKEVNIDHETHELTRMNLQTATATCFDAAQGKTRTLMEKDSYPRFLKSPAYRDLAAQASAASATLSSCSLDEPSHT
Target sequence (P09471 whole entry, looked up): as the sequence (P09471 whole entry, looked up) above
RGS-Gao = modulators of RGS–Galpha-o binding, primary screen, biochemical, multiplexed beads, flow cytometry, RGS4/7/8/16/19. RGS4–Galpha-o binding response, % at 10 µM. AID 1504, 2009. shares compounds with RGS16-Gao HTS. 99% of 1,600 active. multiplexed bead flow cytometry;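 note: fluorescently labeled Galpha-o bound to GDP with aluminium fluoride binding biotinylated RGS beads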
Biotin-avidin = disruption of biotin probe capture by avidin, counter-screen for RGS protein interaction modulators, biochemical, flow cytometry, bead-based; inhibition, % at 10 µM; 1,700 tested, under 10 active; shares compounds with RGS16-Gao HTS; AID 1783, 2009; streptavidin beads, fluorescein-biotin binding;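 active = inhibition above 50%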;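 note: median green fluorescence of gated singlet beads compared with DMSO control wells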
RGS8-Gao confirm = RGS8-Galphao binding modulators, confirmation, biochemical, multiplexed bead flow cytometry, single concentration. shares compounds with RGS16-Gao HTS. binding response (% of control), % at 10 µM. 3% of 1,700 active. bead-based flow cytometry RGS8-Galphao binding, fluorescence; actives lie on both sides. AID 1836, 2009; in the data active = binding response below about 72% or above about 130%; inactive = in between;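 note: Galphao activated as GDP AlF4 complex before binding bead RGS8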
RGS7-Gao single = RGS7-Galphao binding modulators, confirmation, biochemical, multiplexed bead flow cytometry, single concentration | response (percent of control binding), % at 10 µM | AID 1837, 2009 | shares compounds with RGS16-Gao HTS | bead-based flow cytometry RGS7-Galphao binding; actives lie on both sides | 7.8% of 1,700 active; in the data active = response below about 75% or above about 130%; inactive = in between;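 note: fluorescent Galphao activated with GDP and aluminum fluoride binding bead-coupled RGS7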
RGS16-Gao single = modulators of RGS16-Galphao protein binding, confirmation, biochemical, single concentration, multiplexed bead flow cytometry | shares compounds with RGS16-Gao HTS | bead-based flow cytometry; actives lie on both sides | response (% of control binding), % at 10 µM | 4% of 1,700 active | AID 1838, 2009; in the data active = response below about 74% or above about 130%; inactive = in between;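 note: Galphao activated as the GDP aluminium fluoride complex binding bead-coupled RGS16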
RGS4-Gao single = modulators of RGS4-Galphao protein binding, confirmation, biochemical, single concentration, multiplexed bead flow cytometry | shares compounds with RGS16-Gao HTS | actives lie on both sides | binding response (% of control), % at 10 µM | 4% of 1,700 active; in the data active = binding response below about 74% or above about 130%; inactive = in between
RGS19-Gao single = regulators of RGS19-Galphao binding, confirmation, biochemical, single point, multiplexed bead flow cytometry; shares compounds with RGS16-Gao HTS; bead-based flow cytometry RGS19-Galphao binding; actives lie on both sides; response (percent of control binding), % at 10 µM; 5% of 1,700 active; in the data active = response below about 50% or above about 160%; inactive = in between
Each line names hits and unclear results; the compound was inactive in the other large screens (follow-up assays come after a bar, where shown); [ ] = dose if it differs, or a comment. Most compounds without a hit are left out; they make up all but 0.78% or so of the library. Unless noted, the rule behind the calls is not given here.

Cc1cc(N)ccc1N1CCCC1	RGS8-Gao 54 | RGS-Gao 58
O=C(/C=C/Nc1ccc(OC(F)(F)F)cc1)C(F)(F)F	none
CC1CC(=O)Nc2ccccc2N1C(=O)Nc1ccc(F)cc1 (stereo not drawn)	none (no result: RGS4-Gao reg, RGS7-Gao, RGS16-Gao HTS) | Biotin-avidin inactive | RGS8-Gao confirm inactive | RGS7-Gao single inactive | RGS16-Gao single inactive | RGS4-Gao single inactive | RGS19-Gao single inactive
O=C1Nc2ccc(F)cc2C12Nc1ccccc1-c1nnc(SCc3ccccc3Cl)nc1O2 (stereo not drawn)	none
Cc1ccc(NC(=S)N2CCN(C)CC2)c(C)c1	RGS16-Gao HTS 186.1[activator] | RGS-Gao 106.7 | Biotin-avidin inactive | RGS8-Gao confirm inactive | RGS7-Gao single inactive | RGS16-Gao single inactive | RGS4-Gao single inactive | RGS19-Gao single inactive
Cc1ccc(-c2ccc(OCC(=O)N3CCOCC3)cc2)cc1	none
CC1(C)CC(=O)C(C=NCC(N)=O)=C(O)C1	RGS8-Gao 145.9[activator] | RGS-Gao 146.7
CSC1=N/C(=C/c2cccnc2)C(=O)N1Cc1ccccc1	RGS4-Gao reg -9.4, RGS8-Gao 11.5, RGS7-Gao inconclusive, RGS16-Gao HTS -5.1 | Biotin-avidin inactive | RGS8-Gao confirm inactive | RGS7-Gao single inactive | RGS16-Gao single inactive | RGS4-Gao single inactive | RGS19-Gao single inactive
Cc1ccc(N(C)S(=O)(=O)c2cccc(C(=O)NC3=NCCS3)c2)cc1	none
Cc1noc(C)c1CSc1ncnc2sc(C)c(C)c12	none (no result: RGS7-Gao, RGS16-Gao HTS) | Biotin-avidin inactive | RGS8-Gao confirm inactive | RGS7-Gao single inactive | RGS16-Gao single inactive | RGS4-Gao single inactive | RGS19-Gao single inactive
O=C(COc1ccc(S(=O)(=O)Nc2ccccc2)cc1)N1CCOCC1	none
Cc1cc(O)c(C(C)C)cc1NC(=O)Cn1nc(C)c2ccccc2c1=O	none
COc1c(Cl)cc(Cl)cc1C(=O)Nc1ccc(C(=O)O)cc1	none
CCN1CCc2c(C#N)c(N3CCOCC3)nc(NCc3ccccc3)c2C1	none
CCCCN(CCCC)S(=O)(=O)c1ccc(NC(=O)c2ccc([N+](=O)[O-])cc2Cl)cc1	RGS16-Gao HTS 304[activator] | RGS-Gao 113 | Biotin-avidin inactive | RGS8-Gao confirm inactive | RGS7-Gao single inactive | RGS16-Gao single inactive | RGS4-Gao single inactive | RGS19-Gao single inactive
Cc1cc(C)cc(N(CC(=O)NCCSCc2ccccc2)S(C)(=O)=O)c1	RGS7-Gao 180[activator] | RGS-Gao 119 | Biotin-avidin inactive | RGS8-Gao confirm inactive | RGS7-Gao single 47 | RGS16-Gao single inactive | RGS4-Gao single 60 | RGS19-Gao single 48
CCOCCCNC(=O)c1ccc(N2CCOCC2)c(NS(=O)(=O)c2ccc(OC)cc2)c1	none
Cc1noc(C)c1CSc1ncnc2sc3c(c12)CCCCC3	none
Cn1c2c(c(=O)n(C)c1=O)CN(CCN1CCNCC1)CN2	none
CN(C)c1nc(N)nc(N(c2ccccc2)c2ccccc2)n1	none
COc1ccc(NS(=O)(=O)c2ccc(OCC(=O)N3CCOCC3)cc2)cc1	RGS4-Gao reg 20.8, RGS8-Gao 13.0, RGS7-Gao 15.7, RGS16-Gao HTS 11.5 | Biotin-avidin inactive | RGS8-Gao confirm inactive | RGS7-Gao single inactive | RGS16-Gao single inactive | RGS4-Gao single inactive | RGS19-Gao single inactive
N#C/C(=C\c1ccc(N2CCOCC2)o1)C(=O)NCCc1ccccc1	none
COc1ccc(CNC(=O)c2sc3nc4c(c(C(F)(F)F)c3c2N)CCC4)cc1OC	none
NC1=NC(c2ccccc2)N=C(Nc2ccccc2)N1 (stereo not drawn)	RGS4-Gao reg -58, RGS8-Gao 0.9, RGS7-Gao inconclusive, RGS16-Gao HTS -30 | Biotin-avidin inactive | RGS8-Gao confirm inactive | RGS7-Gao single inactive | RGS16-Gao single inactive | RGS4-Gao single inactive | RGS19-Gao single inactive
CC(C)c1cccc(C(C)C)c1OCCCCN1CCCC1	none (no result: RGS4-Gao reg, RGS8-Gao, RGS7-Gao, RGS16-Gao HTS) | Biotin-avidin inactive | RGS8-Gao confirm inactive | RGS7-Gao single inactive | RGS16-Gao single inactive | RGS4-Gao single inactive | RGS19-Gao single inactive
COc1ccc(C(=S)N2CCOCC2)cc1OC(=O)c1cc([N+](=O)[O-])c(C)c([N+](=O)[O-])c1	none
Clc1ccc(-n2nnc(-c3cccnc3)n2)cc1Cl	RGS4-Gao reg 47, RGS8-Gao 53, RGS7-Gao 43 | Biotin-avidin inactive | RGS8-Gao confirm inactive | RGS7-Gao single inactive | RGS16-Gao single inactive | RGS4-Gao single inactive | RGS19-Gao single inactive
Cc1cc(N)ccc1-n1c(C)ccc1C	none
COc1ccccc1-n1c(-c2ccccc2)n[nH]c1=S	RGS7-Gao 159[activator] | RGS-Gao 106 | Biotin-avidin inactive | RGS8-Gao confirm inactive | RGS7-Gao single 176[activator] | RGS16-Gao single 137[activator] | RGS4-Gao single 133[activator] | RGS19-Gao single 157[activator]
O=C(CN(Cc1ccccc1)S(=O)(=O)c1ccccc1)N1CCOCC1	none
CCNC(=O)COc1ncnc2scc(-c3ccc(F)cc3)c12	none
O=C(NCc1ccccn1)NC1CCCCC1	none

Source: PubChem BioAssay (NMMLSC)
